{"source": "ChEMBL document CHEMBL3433997", "about": "“St. Jude Leishmania screening dataset” (2016)"}
{"biological_target": "Solute carrier family 2, facilitated glucose transporter member 1 (Homo sapiens) (UniProt P11166)", "sequence (P11166 whole entry)": "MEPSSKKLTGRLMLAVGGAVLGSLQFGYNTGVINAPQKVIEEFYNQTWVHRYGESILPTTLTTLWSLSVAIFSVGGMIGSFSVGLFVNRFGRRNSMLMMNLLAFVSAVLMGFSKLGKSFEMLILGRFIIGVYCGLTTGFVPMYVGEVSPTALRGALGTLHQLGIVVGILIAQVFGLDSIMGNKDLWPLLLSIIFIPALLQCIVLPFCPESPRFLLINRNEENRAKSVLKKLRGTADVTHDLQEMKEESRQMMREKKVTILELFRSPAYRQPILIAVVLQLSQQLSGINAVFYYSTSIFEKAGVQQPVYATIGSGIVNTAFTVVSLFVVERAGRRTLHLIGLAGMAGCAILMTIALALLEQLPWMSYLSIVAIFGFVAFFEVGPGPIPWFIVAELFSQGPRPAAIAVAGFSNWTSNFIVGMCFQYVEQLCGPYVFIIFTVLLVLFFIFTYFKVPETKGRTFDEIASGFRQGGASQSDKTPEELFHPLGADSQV", "test": "ST_JUDE_LEISH: Cytotoxicity at 2uM final concentration against transgenic Leishmania Mexicana promastigotes LmGLUT1 that are glucose transport deficient and complemented with the human glucose transporter GLUT1. Activity is measured by DNA content using SYBR green in vitro", "type": "functional", "units": {"inhibition": "%"}}
{"smiles": "CCC(C)Oc1ccc2nc(N)nc(N)c2c1Cl", "note": "(stereo not given)", "inhibition": 41.2}
{"smiles": "CCOC(=O)c1c(C)noc1Nc1cccc(C)c1C", "inhibition": -3.16}
{"smiles": "COc1ccccc1OCCN(CC(O)COc1cccc2[nH]c3ccccc3c12)CC(O)COc1cccc2[nH]c3ccccc3c12", "note": "(stereo not given)", "inhibition": 3.01}
{"smiles": "O=C(Nc1cc(C(F)(F)F)cc(C(F)(F)F)c1)c1cccc([N+](=O)[O-])c1", "inhibition": 3.73}
{"smiles": "COc1cc2c(cc1N1CCN(C)CC1)N(C(=O)Nc1ccc(-c3ccncc3)c(Cl)c1Cl)CC2", "inhibition": 0.34}
{"smiles": "CS(=O)(=O)CCCNCc1ccc(-c2cc3c(Nc4ccc(OCc5ccccc5)cc4)ncnc3cn2)o1", "inhibition": 2.89}
{"smiles": "CC(C)c1ccc(NC(=O)c2cccc(CN3CCCN(CC4CCCCC4)CC3)c2)cc1", "inhibition": 11.7}
{"smiles": "O=C(c1ccc(O)c(-c2cc(Cl)cc(Cl)c2)c1)N1CCCC1", "inhibition": 1.89}
{"smiles": "COc1ccc(C2CC(c3cccs3)=NN2C(=O)COc2cccc(C(C)=O)c2)cc1OC", "note": "(stereo not given)", "inhibition": 0.04}
{"smiles": "Oc1ccc(CCNCc2ccc(OCc3ccccc3)c(OCc3ccccc3)c2)cc1", "inhibition": 75}
{"smiles": "Cn1cncc1C(=O)Nc1cccc(-c2cccc(-c3nc4cc(F)ccc4[nH]3)c2)c1", "inhibition": 4}
{"smiles": "COc1cc2ccccc2c(OC)c1CNCCCCCCNCc1c(OC)cc2ccccc2c1OC", "inhibition": 11.1}
{"smiles": "O=C(Nc1cccc(-c2ccc(-c3nc4cc(F)ccc4[nH]3)s2)c1)c1cccnc1", "inhibition": 5.68}
{"smiles": "CCn1cc(-c2nc(-c3cc(OC)cc(OC)c3)no2)c(=O)c2ccccc21", "inhibition": 12.3}
{"smiles": "CCNc1cc(C(=O)N[C@@H](Cc2ccccc2Cl)[C@H](O)CNC(C)CCCC(C)C)cc(N2CCCCS2(=O)=O)c1", "note": "(stereo not given in full)", "inhibition": -2.6}
{"smiles": "COc1cccc(-c2cc(C(=O)Nc3cc(Oc4ccc(O)cc4)cc([N+](=O)[O-])c3)on2)c1", "inhibition": 9.09}
{"smiles": "O=C(CCc1c[nH]cn1)Nc1ccc(-c2cccc(-c3nc4ccccc4[nH]3)c2)cc1", "inhibition": 0.28}
{"smiles": "CCOc1ccc(C(Cc2ccccc2)NC(=O)c2cccnc2)cc1OCC", "note": "(stereo not given)", "inhibition": 0.79}
{"smiles": "COc1ccc2nccc(NC(=O)C3CCC(NCc4ccc5c(c4)NC(=O)CS5)CC3)c2c1", "note": "(stereo not given)", "inhibition": 4.42}
{"smiles": "Cc1cc(N)c2cc(NC(=O)c3cccc4ccccc34)ccc2n1", "inhibition": 0.77}
{"smiles": "CC1=C(C(=O)Nc2ccccc2)C(c2ccc([N+](=O)[O-])cc2)n2ncc(C(=O)Nc3ccccc3)c2N1", "note": "(stereo not given)", "inhibition": 14.2}
{"smiles": "O=C(N[C@H]1CCN(CCc2ccc(O[C@H]3CCNC3)c(Cl)c2)C1)c1ccc(Cl)c(Cl)c1", "inhibition": 1.64}
{"smiles": "Clc1ccc(CCNCCCCCCNCCc2ccc3c(c2)OCO3)cc1", "inhibition": 8.05}
{"smiles": "CCOC(=O)CCc1cc(F)c(F)c(OC[C@H](O)CNC(C)(C)C(O)c2ccc3ccccc3c2)c1", "note": "(stereo not given in full)", "inhibition": 0.06}
{"smiles": "Cc1ccccc1N1CCN(c2ccc(C(=O)Nc3ccccc3)cn2)CC1", "inhibition": 9.19}
{"biological_target": "Hexose transporter 1 (Plasmodium falciparum) (UniProt O97467)", "test": "ST_JUDE_LEISH: Cytotoxicity at 2uM final concentration against transgenic Leishmania Mexicana promastigotes LmPfHT that are glucose transport deficient and complemented with the Plasmodium falciparum hexose transporter. Activity is measured by DNA content using SYBR green in vitro", "type": "functional", "units": {"inhibition": "%"}}
{"smiles": "COc1ccc(S(=O)(=O)Nc2cc(Br)cc3c2OCCC3)cc1N1CCN(C(=O)C(Cl)(Cl)Cl)CC1", "inhibition": -1.14}
{"smiles": "COCCOCCOCCn1ccc2c3c(N)nc(N)nc3ccc21", "inhibition": 1.94}
{"smiles": "Cc1cc(F)ccc1-c1nc(NCC(O)CNCCc2ccccc2)nc2c1ccc(=O)n2-c1c(F)cccc1F", "note": "(stereo not given)", "inhibition": 4.59}
{"smiles": "Fc1cccc(Nc2nc(NCCc3ccc(Cl)cc3)nc(Nc3cccc(F)c3)n2)c1", "inhibition": 2.12}
{"smiles": "CCc1nnc2sc(-c3cccc(NC(=O)c4ccc(C)c([N+](=O)[O-])c4)c3)nn12", "inhibition": 3.97}
{"smiles": "Cc1cc(=NN=Cc2ccc(Cl)cc2)c2ccccc2[nH]1", "inhibition": 6.86}
{"smiles": "CCCC(CNCc1cccc(SC(F)(F)F)c1)CNc1cc(=O)c2ccccc2[nH]1", "note": "(stereo not given)", "inhibition": 1.41}
{"smiles": "CS(=O)(=O)CCNCc1cc(-c2cc3ncnc(Nc4ccc(OCc5cccc(F)c5)c(Cl)c4)c3s2)cs1", "inhibition": 6.19}
{"smiles": "O=C(NCCCN1CCC(Cc2ccccc2)CC1)c1cc2c(Cl)nc3ccccc3c2s1", "inhibition": 1.9}
{"smiles": "Cc1ccc(NC(=O)c2cc(Br)cc(N3CCCN(C)CC3)c2)cc1F", "inhibition": 0.36}
{"smiles": "COc1cc(OCCCN(C)Cc2ccc(OC)c(OC)c2)ccc1NC(=O)c1cccc2c(O)c3cccc(F)c3nc12", "inhibition": 2.52}
{"smiles": "COc1ccc2nccc([C@@H](O)CN3CCC(NC(=O)c4cc5ccccc5[nH]4)CC3)c2c1", "inhibition": 55.7}
{"smiles": "Oc1c(Br)cc2oc3c(c2c1CNCc1ccccc1)CCCC3", "inhibition": -0.92}
{"smiles": "O=C(NCCCCN1CCC(c2ccc(OC(F)(F)F)cc2)CC1)c1ccc(NC(=O)c2ccc(Cl)cc2)cc1", "inhibition": 0.81}
{"smiles": "O=C1CSc2ccc(CNC3CCN(CCc4c(F)cnc5ccc(F)cc45)CC3)nc2N1", "inhibition": 0.21}
{"smiles": "CCC(C)Oc1ccc2nc(N)nc(N)c2c1Cl", "note": "(stereo not given)", "inhibition": 55.9}
{"smiles": "CCOC(=O)c1c(C)noc1Nc1cccc(C)c1C", "inhibition": -1.56}
{"smiles": "COc1ccccc1OCCN(CC(O)COc1cccc2[nH]c3ccccc3c12)CC(O)COc1cccc2[nH]c3ccccc3c12", "note": "(stereo not given)", "inhibition": 2.43}
{"smiles": "O=C(Nc1cc(C(F)(F)F)cc(C(F)(F)F)c1)c1cccc([N+](=O)[O-])c1", "inhibition": 4.66}
{"smiles": "COc1cc2c(cc1N1CCN(C)CC1)N(C(=O)Nc1ccc(-c3ccncc3)c(Cl)c1Cl)CC2", "inhibition": 0.34}
{"smiles": "CS(=O)(=O)CCCNCc1ccc(-c2cc3c(Nc4ccc(OCc5ccccc5)cc4)ncnc3cn2)o1", "inhibition": 2.8}
{"smiles": "CC(C)c1ccc(NC(=O)c2cccc(CN3CCCN(CC4CCCCC4)CC3)c2)cc1", "inhibition": 7.21}
{"smiles": "O=C(c1ccc(O)c(-c2cc(Cl)cc(Cl)c2)c1)N1CCCC1", "inhibition": 0.9}
{"smiles": "COc1ccc(C2CC(c3cccs3)=NN2C(=O)COc2cccc(C(C)=O)c2)cc1OC", "note": "(stereo not given)", "inhibition": -0.46}
{"smiles": "Oc1ccc(CCNCc2ccc(OCc3ccccc3)c(OCc3ccccc3)c2)cc1", "inhibition": 76.6}
{"smiles": "Cn1cncc1C(=O)Nc1cccc(-c2cccc(-c3nc4cc(F)ccc4[nH]3)c2)c1", "inhibition": 3.24}
{"smiles": "COc1cc2ccccc2c(OC)c1CNCCCCCCNCc1c(OC)cc2ccccc2c1OC", "inhibition": 7.88}
{"smiles": "O=C(Nc1cccc(-c2ccc(-c3nc4cc(F)ccc4[nH]3)s2)c1)c1cccnc1", "inhibition": 4.85}
{"smiles": "CCn1cc(-c2nc(-c3cc(OC)cc(OC)c3)no2)c(=O)c2ccccc21", "inhibition": 6.39}
{"smiles": "CCNc1cc(C(=O)N[C@@H](Cc2ccccc2Cl)[C@H](O)CNC(C)CCCC(C)C)cc(N2CCCCS2(=O)=O)c1", "note": "(stereo not given in full)", "inhibition": 0.93}
{"smiles": "COc1cccc(-c2cc(C(=O)Nc3cc(Oc4ccc(O)cc4)cc([N+](=O)[O-])c3)on2)c1", "inhibition": 8.76}
{"smiles": "O=C(CCc1c[nH]cn1)Nc1ccc(-c2cccc(-c3nc4ccccc4[nH]3)c2)cc1", "inhibition": 0.66}
{"smiles": "CCOc1ccc(C(Cc2ccccc2)NC(=O)c2cccnc2)cc1OCC", "note": "(stereo not given)", "inhibition": -2.62}
{"smiles": "COc1ccc2nccc(NC(=O)C3CCC(NCc4ccc5c(c4)NC(=O)CS5)CC3)c2c1", "note": "(stereo not given)", "inhibition": 2.96}
{"smiles": "Cc1cc(N)c2cc(NC(=O)c3cccc4ccccc34)ccc2n1", "inhibition": 1.19}
{"smiles": "CC1=C(C(=O)Nc2ccccc2)C(c2ccc([N+](=O)[O-])cc2)n2ncc(C(=O)Nc3ccccc3)c2N1", "note": "(stereo not given)", "inhibition": 6.94}
{"smiles": "O=C(N[C@H]1CCN(CCc2ccc(O[C@H]3CCNC3)c(Cl)c2)C1)c1ccc(Cl)c(Cl)c1", "inhibition": 1.22}
{"smiles": "Clc1ccc(CCNCCCCCCNCCc2ccc3c(c2)OCO3)cc1", "inhibition": 8.53}
{"smiles": "CCOC(=O)CCc1cc(F)c(F)c(OC[C@H](O)CNC(C)(C)C(O)c2ccc3ccccc3c2)c1", "note": "(stereo not given in full)", "inhibition": 0.61}
{"smiles": "Cc1ccccc1N1CCN(c2ccc(C(=O)Nc3ccccc3)cn2)CC1", "inhibition": 7.8}
